Drawing on ChEMBL document CHEMBL1961873, “Compounds: GSK PKIS; Assays: Nanosyn kinase panel” (2012), this text covers inhibition for 16 molecules.

A word on the inhibition: it is the change of the read-out against control, counted positive when it falls.

Test [1] concerns the target RAC-alpha serine/threonine-protein kinase (Homo sapiens) (UniProt P31749). Conditions: at 0.1 µM.
For test [2] the target is unchanged. The note with it: at 1 µM.
Test [3] has as its target RAC-beta serine/threonine-protein kinase (Homo sapiens) (UniProt P31751). The note with it: at 0.1 µM.
Test [4] shares this target. Conditions: at 1 µM.
Test [5] deals with RAC-gamma serine/threonine-protein kinase (Homo sapiens) (UniProt Q9Y243). Conditions: at 0.1 µM.
RAC-gamma serine/threonine-protein kinase (Homo sapiens), sequence (Q9Y243 whole entry): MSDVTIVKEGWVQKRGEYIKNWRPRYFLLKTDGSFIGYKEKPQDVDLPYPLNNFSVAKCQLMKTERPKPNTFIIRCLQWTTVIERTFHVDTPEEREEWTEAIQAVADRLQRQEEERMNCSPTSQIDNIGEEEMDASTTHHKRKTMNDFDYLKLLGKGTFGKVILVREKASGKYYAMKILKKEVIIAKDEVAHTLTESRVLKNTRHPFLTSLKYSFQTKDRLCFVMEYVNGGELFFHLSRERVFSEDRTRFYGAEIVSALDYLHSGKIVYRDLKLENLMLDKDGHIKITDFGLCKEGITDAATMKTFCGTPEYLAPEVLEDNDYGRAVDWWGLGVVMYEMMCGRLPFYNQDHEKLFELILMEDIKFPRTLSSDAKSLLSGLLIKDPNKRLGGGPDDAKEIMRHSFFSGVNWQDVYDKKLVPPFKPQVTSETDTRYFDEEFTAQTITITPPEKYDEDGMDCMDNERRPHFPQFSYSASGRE
Test [6] shares this target. Conditions: at 1 µM.
Test [7] addresses G protein-coupled receptor kinase 6 (Homo sapiens) (UniProt P43250). The note with it: at 0.1 µM.
For test [8] the target is unchanged. The note with it: at 1 µM.
Test [9] addresses T1, Rhodopsin kinase GRK7 (Homo sapiens) (UniProt Q8WTQ7).
T1 sequence (whole entry): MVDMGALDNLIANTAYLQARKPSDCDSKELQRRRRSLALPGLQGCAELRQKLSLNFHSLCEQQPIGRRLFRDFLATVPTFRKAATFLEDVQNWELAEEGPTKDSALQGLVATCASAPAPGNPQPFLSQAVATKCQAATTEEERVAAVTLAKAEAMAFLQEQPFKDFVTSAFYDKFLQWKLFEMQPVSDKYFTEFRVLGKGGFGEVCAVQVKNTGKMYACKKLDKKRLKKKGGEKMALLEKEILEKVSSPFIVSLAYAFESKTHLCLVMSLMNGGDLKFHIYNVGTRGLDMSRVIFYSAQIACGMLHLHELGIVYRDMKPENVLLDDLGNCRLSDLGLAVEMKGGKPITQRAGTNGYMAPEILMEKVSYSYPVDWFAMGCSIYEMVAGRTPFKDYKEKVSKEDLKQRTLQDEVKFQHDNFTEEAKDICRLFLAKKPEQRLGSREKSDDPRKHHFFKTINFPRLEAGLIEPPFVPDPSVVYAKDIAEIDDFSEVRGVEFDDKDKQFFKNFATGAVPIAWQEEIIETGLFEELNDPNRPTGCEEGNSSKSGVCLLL
Conditions: at 0.1 µM.

Test [10] deals with T1, Rhodopsin kinase GRK7 (Homo sapiens). Conditions: at 1 µM.

RAC-alpha serine/threonine-protein kinase (Homo sapiens), sequence (P31749 whole entry): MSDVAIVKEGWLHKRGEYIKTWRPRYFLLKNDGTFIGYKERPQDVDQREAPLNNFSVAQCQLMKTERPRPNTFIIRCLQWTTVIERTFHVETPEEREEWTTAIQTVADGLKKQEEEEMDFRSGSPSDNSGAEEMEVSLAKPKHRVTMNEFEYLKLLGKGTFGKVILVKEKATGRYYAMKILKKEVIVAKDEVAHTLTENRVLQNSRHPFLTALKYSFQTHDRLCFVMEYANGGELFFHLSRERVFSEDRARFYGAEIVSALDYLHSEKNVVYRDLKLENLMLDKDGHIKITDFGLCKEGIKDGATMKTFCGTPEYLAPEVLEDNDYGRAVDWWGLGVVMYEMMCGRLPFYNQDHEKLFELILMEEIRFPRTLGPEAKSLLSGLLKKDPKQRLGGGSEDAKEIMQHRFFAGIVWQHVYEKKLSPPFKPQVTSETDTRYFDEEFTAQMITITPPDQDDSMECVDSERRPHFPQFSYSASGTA
G protein-coupled receptor kinase 6 (Homo sapiens), sequence (P43250 whole entry, looked up): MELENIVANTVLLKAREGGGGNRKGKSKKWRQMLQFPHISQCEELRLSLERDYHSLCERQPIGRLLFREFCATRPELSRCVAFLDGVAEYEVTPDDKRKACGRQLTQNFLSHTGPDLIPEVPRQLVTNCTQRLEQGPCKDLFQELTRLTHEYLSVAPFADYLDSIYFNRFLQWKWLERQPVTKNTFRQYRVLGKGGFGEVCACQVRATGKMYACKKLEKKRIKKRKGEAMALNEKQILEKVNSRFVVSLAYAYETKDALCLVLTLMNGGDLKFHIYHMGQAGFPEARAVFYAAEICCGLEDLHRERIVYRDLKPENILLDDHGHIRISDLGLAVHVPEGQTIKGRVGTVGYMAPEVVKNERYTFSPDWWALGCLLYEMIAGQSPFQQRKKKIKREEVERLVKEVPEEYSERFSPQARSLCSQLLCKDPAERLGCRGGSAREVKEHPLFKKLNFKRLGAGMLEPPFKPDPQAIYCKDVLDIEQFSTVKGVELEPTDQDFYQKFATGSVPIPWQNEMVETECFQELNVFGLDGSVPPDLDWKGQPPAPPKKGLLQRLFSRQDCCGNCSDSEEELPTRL
RAC-beta serine/threonine-protein kinase (Homo sapiens), sequence (P31751 whole entry): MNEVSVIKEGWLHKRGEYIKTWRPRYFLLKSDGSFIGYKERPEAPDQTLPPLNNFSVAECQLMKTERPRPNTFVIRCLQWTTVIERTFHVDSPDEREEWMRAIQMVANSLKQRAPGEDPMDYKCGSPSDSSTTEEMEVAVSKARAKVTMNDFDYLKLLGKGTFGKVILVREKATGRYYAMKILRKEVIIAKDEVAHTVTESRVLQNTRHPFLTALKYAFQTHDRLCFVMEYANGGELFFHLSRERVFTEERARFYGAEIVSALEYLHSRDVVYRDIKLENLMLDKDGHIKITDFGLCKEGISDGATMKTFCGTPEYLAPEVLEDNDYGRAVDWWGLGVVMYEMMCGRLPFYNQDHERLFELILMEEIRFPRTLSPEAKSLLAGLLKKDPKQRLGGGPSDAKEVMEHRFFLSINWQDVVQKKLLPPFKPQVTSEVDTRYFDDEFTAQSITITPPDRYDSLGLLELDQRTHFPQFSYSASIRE

On to `Nc1nc(-c2ccccn2)c(-c2ccc3ncccc3n2)s1`, for which the inhibition worked out at 0.97% in test [1]; 0.96% in [2]; 1.1% in [3]; 1.5% in test [4]; 1.6% in [5]; 1.17% in test [6]. Besides, the inhibition in test [7] was 5.73%; in test [8], 1.87%; in [9], 1.26%; in test [10], -0.58%.
As to `COc1ccc2cc(-c3c(-c4ccncc4)nc(-c4ccc([S+](C)[O-])cc4)n3C)ccc2c1` (stereo not given), the inhibition in test [1] came to 1%; in test [2], 0.09%; in [3], 1.34%; in [4], 1.69%; in test [5] it was 1.23%; in test [6], 0.72%. Also, the inhibition in test [7] was -3.74%; in [8] it was -0.39%; in [9], 2.62%; in [10], 2.42%.
Consider `CS(=O)(=O)CCNCc1ccc(-c2ccc3ncnc(Nc4ccc(OCc5ccccc5)c(Cl)c4)c3c2)o1`, for which the inhibition was -1% in [1]; -0.87% in test [2]; 0.26% in [3]; 0.32% in test [4]; -0.1% in test [5]; -0.63% in test [6]. Besides, the inhibition was 0.49% in test [7], 0.68% in test [8], 7.87% in test [9] and -3.27% in test [10].
Take `COc1cc2ncn(-c3cc(OCc4ccccc4Cl)c(C(N)=O)s3)c2cc1OC`: the inhibition in test [1] is -1.2%; in [2] it was -0.21%; in [3], -0.21%; in test [4], 0.92%; in test [5], 1.15%; in test [6] it was -1.17%. Also, the inhibition was 2.37% in test [7], 5.7% in test [8], -0.82% in test [9] and 9.44% in test [10].
On to `CS(=O)(=O)CCNCc1ccc(-c2ccc3ncnc(Nc4ccc(OCc5cccc(F)c5)c(C(F)(F)F)c4)c3c2)o1`, for which the inhibition is 1.75% in test [1]; 0.54% in test [2]; 2.87% in [3]; 0.73% in test [4]; 2.73% in test [5]; 2.96% in test [6]. Moreover, the inhibition was 9.26% in test [7], 5.4% in test [8], 3.55% in test [9] and 8.92% in test [10].
For `COc1ccc(-c2ccncc2)cc1C(N)=O`, the inhibition was 0.88% in test [1]; -0.34% in test [2]; 0.41% in test [3]; 2.06% in test [4]; 1.15% in test [5]; 2.9% in [6]. Moreover, the inhibition was determined as 5.49% in test [7], 5.53% in test [8], 9.86% in [9] and 2.23% in test [10].
Regarding `Nc1ncnc2occ(-c3ccc(NC(=O)Nc4cc(C(F)(F)F)cc(C(F)(F)F)c4)cc3)c12`, the inhibition in [1] was -0.23%; in test [2], 0.58%; in test [3] it was 1.95%; in test [4], 2.09%; in [5] it was 1.26%; in test [6], 1.13%. In addition, the inhibition in [7] was -2.78%; in test [8], -6.02%; in [9], -0.71%; in test [10] it was -8.6%.
For the molecule `CC1=C(C(=O)Nc2ccc3[nH]ncc3c2)C(c2ccc3ccccc3c2)CC(=O)N1` (stereo not given), the inhibition in [1] amounted to 0.52%; in test [2], 0.98%; in [3], 0.74%; in test [4] it was 1.1%; in test [5], 1.23%; in [6], 3.76%. Further, the inhibition in [7] was determined as 2.91%; in [8] it was 13.5%; in [9], 2.64%; in test [10], 4.56%.
For the molecule `CCN1CCC(CC(=O)Nc2n[nH]c3nc(-c4cccs4)c(Br)cc23)CC1`, the inhibition in test [1] was -2.05%; in test [2], -0.11%; in [3], -3.94%; in [4] it was -1.99%; in [5] it was -2.82%; in [6] it was 2.59%. Also, the inhibition was -0.66% in [7], -2.54% in test [8], -7.57% in [9] and -4.43% in test [10].
For `O=C1NC(=O)C(c2cccc(Cl)c2)=C1Nc1ccc(O)c(Cl)c1`, the inhibition in test [1] is 0.39%; in test [2], 1.25%; in [3] it was 0.32%; in [4] it was -0.16%; in test [5], 0.98%; in [6], 0.23%. The inhibition in [7] is 2.15%; in test [8], 1%; in test [9], 0.66%; in [10] it was 6.41%.
As to `Fc1cccc(COc2ccc(Nc3ncnc4cc(-c5ccc[nH]5)sc34)cc2Cl)c1`, the inhibition in test [1] is -3.51%; in test [2] it was -3.04%; in test [3], -2.34%; in test [4], -1.49%; in test [5], -3.34%; in test [6] it was -3.78%. The inhibition in test [7] is 5%; in test [8] it was 2.64%; in test [9], 1.96%; in [10] it was 13.6%.
Regarding `CNC(=O)c1cncc(/C=C/c2c(Cl)cccc2Cl)c1`, the inhibition is -2.98% in test [1]; -2.11% in test [2]; -2.93% in test [3]; -2.77% in [4]; -3.04% in [5]; 0.11% in test [6]. The inhibition in [7] was determined as 3.3%; in test [8], 4.35%; in [9], 10.6%; in [10], 8.22%.
Regarding `CC(=O)Nc1cccc(C#Cc2cncnc2Nc2ccc(OCc3cccc(F)c3)c(Cl)c2)n1`, the inhibition in [1] is -0.69%; in test [2], 0.42%; in [3], -1.3%; in [4], -0.21%; in [5], -1.1%; in test [6], -0.11%. Besides, the inhibition was 0.73% in test [7], 6.19% in test [8], 1.16% in [9] and 11.2% in [10].
Take `CC(C)=Cc1cccc2c1/C(=N/Nc1ccc(S(N)(=O)=O)cc1)C(=O)N2`: the inhibition in test [1] came out at 0.31%; in test [2], 0.65%; in test [3], 0.76%; in [4], 0.93%; in test [5], 2.87%; in test [6], 0.49%. Further, the inhibition was 3.06% in [7], 8.62% in test [8], 1.04% in test [9] and -0.7% in [10].
Consider `NC(=O)c1cccc(Nc2nccc(Nc3cccc4[nH]ncc34)n2)c1`, for which the inhibition in test [1] was -2.33%; in test [2], 1.84%; in test [3], -3.71%; in [4], -1.08%; in test [5] it was -2.36%; in test [6], -1.13%. The inhibition is -0.32% in [7], 2.35% in [8], -7.6% in test [9] and 5.88% in test [10].
As to `Fc1cccc(COc2ccc(Nc3ncnc4sc(-c5cccs5)cc34)cc2Cl)c1`, the inhibition in [1] is 0.07%; in [2] it was -0.67%; in test [3], -0.49%; in test [4], 0.01%; in test [5], 0.23%; in [6], 1.25%. Also, the inhibition in test [7] was 1.48%; in test [8], 1.31%; in test [9] it was 7.27%; in [10] it was -0.21%.
